Sampled rows, rich in hits. Any-hit rate of the full collection: about 32%.
PostGolgi ctrl: growth inhibition of yeast control strain, primary screen, counter-screen for post-Golgi transport modulator project; efflux-deficient yeast background strain, growth absorbance A615, 16 h; inhibition, % at 10 µM; actives 5% (n = 98,000)
CYP2C19 inhib: blockers of cytochrome P450 2C19 activity – biochemical, luminescence, ADME assay, primary screen | CYP2C19 Supersomes, luciferin-H EGE luminescence, 30 min | inhibition, % at 5 µM | actives 21% (n = 96,000) | AID 778, 2007;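 active means CYP2C19 inhibition above a set limit at 5 µM in the primary screen, cut at about 50% in these data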;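 further: plate controls were negative control wells for no effect and 2.5 mM tranylcypromine positive control for full effect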
Target sequence (P33261 whole entry, looked up): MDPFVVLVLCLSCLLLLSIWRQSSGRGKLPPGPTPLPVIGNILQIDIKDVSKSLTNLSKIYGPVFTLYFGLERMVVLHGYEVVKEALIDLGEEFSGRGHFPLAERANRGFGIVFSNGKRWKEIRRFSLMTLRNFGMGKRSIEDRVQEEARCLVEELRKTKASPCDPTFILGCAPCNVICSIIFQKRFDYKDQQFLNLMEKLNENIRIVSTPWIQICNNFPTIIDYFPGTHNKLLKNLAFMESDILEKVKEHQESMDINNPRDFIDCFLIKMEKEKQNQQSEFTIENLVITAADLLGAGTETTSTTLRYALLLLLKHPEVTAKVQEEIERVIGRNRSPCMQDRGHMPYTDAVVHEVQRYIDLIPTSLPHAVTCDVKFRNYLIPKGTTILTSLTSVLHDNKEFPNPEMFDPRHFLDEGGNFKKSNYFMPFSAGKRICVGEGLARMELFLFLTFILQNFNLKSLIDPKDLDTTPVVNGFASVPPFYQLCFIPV
CYP2C9 inh: blockers of cytochrome P450 2C9 activity – biochemical, luminescence, ADME assay, primary screen; CYP2C9 Supersomes, luciferin-H conversion; inhibition, % at 5 µM; actives 20% (n = 96,000); AID 777, 2007;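 active means blocking of liver enzyme CYP2C9 beyond about 50% at 5 µM, limit read from the data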
CYP2C19 act: human CYP2C19 activators, primary screen, biochemical, luminescence | 96,000 tested, under 10 active | recombinant CYP2C19, luciferin-H EGE luminescence; stronger effect = higher value; 0 = fully inhibited enzyme, 1 = untreated enzyme | AID 1025, 2008 | Cytochrome P450 2C19 (Homo sapiens), P33261 | activation factor at 5 µM;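 active means activation factor of at least 2 at 5 µM in the primary screen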;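 further: 0 = wells with 2.5 mM tranylcypromine and 1 = vehicle-only wells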
PostGolgi yeast: phenotypic screen on post-Golgi transport, primary screen; post-Golgi transport phenotypic cell assay; inhibition, % at 10 µM; actives 0.9% (n = 98,000);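 further: yeast cells grown in 1536-well plates; yeast grown about 18 h at 30C before absorbance read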
CYP2C9 act: human CYP2C9 activators, primary screen, biochemical, luminescence; recombinant CYP2C9, luciferin-H conversion; stronger effect = higher value; factor 1 = untreated enzyme, 0 = blocked; actives 1.4% (n = 96,000); Cytochrome P450 2C9 (Homo sapiens), P11712; activation factor at 5 µM;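 active means activation factor of 2 or more for CYP2C9 at a 5 µM dose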;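 further: 0 = sulfaphenazole-blocked wells and 1 = vehicle-only wells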
Starred values were filed as active, the others as inactive; · = no result shown. Unless noted, no stated cut-off is given here; in the data, active means inhibition above about 30%; inactive means the rest.

SMILES	PostGolgi ctrl	CYP2C19 inhib	CYP2C9 inh	CYP2C19 act	PostGolgi yeast	CYP2C9 act
C/C(=N\OC(=O)NC1CCCCC1)c1sc(-c2ccccc2)nc1C	34*	15	28	0.9	-2	0.7
Cc1ccc(S(=O)(=O)N2CCCC(C(=O)NC3=NCCS3)C2)cc1 (stereo not given)	15	-3	-1	1	5	1
FC(F)(F)C(Oc1nc(NC2CCCCC2)nc(N2CCOCC2)n1)C(F)(F)F	22	16	27	0.8	-7	0.7
O=C(Cn1c(=O)oc2cc(S(=O)(=O)N3CCc4ccccc43)ccc21)NC1CCCC1	14	21	64*	0.8	3	0.4
CCCN(CCC)S(=O)(=O)c1cccc(C(=O)Nc2ccc3c(c2)OCO3)c1	1	43	63*	0.6	-5	0.4
COc1ccc2c(c1)-c1ccccc1S(=O)(=O)N2C(C)=O	-1	14	14	0.9	4	0.9
CCOC(=O)Cc1cc(-c2ccccc2)nc2ccc3ccccc3c12	26	39	0	0.6	-2	1
Cc1ccccc1Nc1nc(N)nc(CSc2nnnn2-c2ccccc2)n1	22	88*	82*	0.1	-1	0.2
O=C1c2ccccc2C(=O)N1CCc1csc(-c2ccccc2)n1	14	100*	-36	0	0	1.4
Cc1nn(-c2cc(N3CCCC3)ccc2[N+](=O)[O-])c(=O)c2ccccc12	-2	24	8	0.8	-5	0.9
OC(COc1ccc2c(c1)OCO2)CN1CCc2ccccc2C1 (stereo not given)	-3	43	8	0.6	-20	0.9
Cc1cc(Cl)ccc1OC(C)C(=O)NCCCCc1ccccc1 (stereo not given)	17	45	56*	0.6	-1	0.4
COc1ccc(C(=O)ON=C2CCN(c3ccc([N+](=O)[O-])cc3)CC2)cc1	36*	11	17	0.9	5	0.8
COc1cc2cc(CN(C(=O)Nc3ccccc3)C3CCCC3)c(=O)[nH]c2cc1OC	6	42	55*	0.6	2	0.4
CCOC(=O)C1CCN(Cc2ccc(Cl)c(Cl)c2)CC1	7	36	51*	0.6	7	0.5
O=C(OCCN(C1=NS(=O)(=O)c2ccccc21)c1ccc(Cl)cc1)c1ccco1	15	86*	85*	0.1	1	0.2
CCOc1ccccc1N1C(=O)CC(N(O)c2ccccc2)C1=O (stereo not given)	8	93*	-8	0.1	-13	1.1
COc1ccc(-n2ccnc2SCC(=O)Nc2ccccc2)cc1	37*	60*	60*	0.4	6	0.4
COc1ccc2nc(NC(=O)c3ccc(-n4nc(C)cc4C)cc3)sc2c1	-8	9	9	0.9	0	0.9
Cc1ccc2c(Cl)c(C(=O)NCc3cccnc3)sc2c1	0	44	38	0.6	0	0.6
CCCCc1nnc(NC(=O)CSc2nc(=O)cc(N)n2-c2cccc(C)c2)s1	0	-14	-11	1.1	14	1.1
CCN(CC)S(=O)(=O)c1cccc(NC(=O)COC(=O)c2ccc(Br)o2)c1	14	42	65*	0.6	16	0.3
Cc1ccc(NC(=O)CS(=O)CC(=O)N(CC(=O)NC2CCCC2)c2cc(C)ccc2C)cc1 (stereo not given)	6	35	71*	0.7	2	0.3
COc1ccc(CC(NC(C)=O)C(=O)NC2CCN(c3nc(C)cc(C)c3C#N)CC2)c(OC)c1 (stereo not given)	2	86*	55*	0.1	5	0.4
Cc1cc2c(=O)n(NC(N)=O)c(C)nc2s1	3	2	9	1	5	0.9
SMILES	PostGolgi ctrl	CYP2C19 inhib	CYP2C9 inh	CYP2C19 act	PostGolgi yeast	CYP2C9 act
ClC(Br)=C(n1cnc2ccccc21)n1cnc2ccccc21	4	75*	88*	0.2	-13	0.1
Cc1cc(C)n2nc(NCc3cccc(Br)c3)nc2n1	13	64*	25	0.4	8	0.7
CCOC(=O)c1ccc(NC2c3ccccc3C(=O)N2c2cccnc2)cc1 (stereo not given)	13	88*	75*	0.1	0	0.2
Cc1ccc2c(C)[nH]c(=O)cc2c1	4	4	4	1	-7	1
Cc1cc(C)c(C)c(S(=O)(=O)N2CCC(C(=O)OCC(=O)N3c4ccccc4NC(=O)C3(C)C)CC2)c1C	11	70*	-60	0.3	3	1.6
O=C(c1ccccc1)c1nc2ccccc2n(CCCn2c(=O)c(C(=O)c3ccccc3)nc3ccccc32)c1=O	-10	74*	97*	0.3	2	0
CCn1c(CSc2nc3ccccc3s2)n[nH]c1=S	15	73*	39	0.3	-7	0.6
Cc1nnc(Sc2nc3ccccc3o2)c2ccccc12	1	46	15	0.5	-1	0.9
N#C/C(=C/c1ccc(N2CCCCCC2)o1)c1ccc(F)cc1	5	·	·	·	30*	·
O=S(=O)(Nc1nc2ccc(S(=O)(=O)N3CCCC3)cc2s1)c1ccc(F)cc1	9	2	100*	1	-8	0
O=S(=O)(NCCNS(=O)(=O)c1ccc(F)cc1)c1ccc(F)cc1	-3	38	3	0.6	-4	1
Cc1cccc(NC(=O)CSc2nnnn2-c2cccnc2)c1	14	26	37	0.7	-2	0.6
O=C(CSc1nnc(-c2ccco2)n1Cc1ccco1)N1CCOCC1	2	1	1	1	8	1
CNC(=O)CSc1nnc(-c2ccncc2)n1Cc1ccccc1	-3	17	13	0.8	-1	0.9
COCCCNC(=O)c1c(N)n(-c2cccc(S(N)(=O)=O)c2)c2nc3ccccc3nc12	-1	16	9	0.8	-7	0.9
NS(=O)(=O)c1cccnc1Nc1c(Cl)cccc1Cl	32*	60*	46	0.4	-7	0.5
CCC(C)(C(=O)NC1CCCCC1)N(Cc1ccco1)C(=O)c1ccccn1 (stereo not given)	2	2	-4	1	16	1
CCCCOc1ccc(NC(=O)CSc2nnnn2C)cc1	29	-23	-9	1.2	-5	1.1
C=CCn1c2ccccc2c2nnc(SC(CC)C(=O)Nc3sc4c(c3C#N)CCCC4)nc21 (stereo not given)	3	53*	73*	0.5	-12	0.3
C=CCn1c(COc2ccc(Cl)cc2)nnc1SCC(=O)N/N=C/c1ccccc1	17	11	7	0.9	4	0.9
O=C(CN1C(=O)c2ccccc2S1(=O)=O)N1CCOCC1	3	6	-1	0.9	-1	1

From PubChem BioAssay
